Measurements reported in PubChem BioAssay (EPA / NIEHS).
Inconclusive results are not listed. The source made the active and inactive calls. Rule for the calls, unless noted: active = hit-call score of the fitted dose curve at least 0.9, where 1 is the maximum; inactive = score below 0.9.

Columns and labels:
[1] = CCTE_Shafer_MEA_dev_burst_rate: CCTE's Neural Network Formation Assay for Burst Rate, Shafer Lab (AID 2284042);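 for AC50: potency for loss of burst rate below DMSO control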
Outline: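 Exposure ran continuously over 12 days of network development in rat cortical cultures, with compound refreshed during full media changes on DIV 5 and 9. Single-electrode bursts per recording time, well-mean over active electrodes, trapezoidal AUC across days 5–12, fitted downward relative to DMSO.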

[2] = CCTE_Shafer_MEA_dev_per_burst_interspike_interval: CCTE's Neural Network Formation Assay for Burst Interspike Interval, Shafer Lab (AID 2284044);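 note: mean spike spacing inside bursts as AUC over recordings on days 5 7 9 12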;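 for AC50: potency for a decrease of within-burst interspike interval below DMSO level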
Outline: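 Developmental network-formation MEA in primary rat cortical cultures with exposure spanning days 0–12. Within-burst ISI is averaged per well and integrated across recording days by area under the curve, with DMSO as negative control baseline.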

[3] = CCTE_Shafer_MEA_dev_burst_duration_mean: CCTE's Neural Network Formation Assay for Mean Burst Duration, Shafer Lab (AID 2284045);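 for AC50: curve fitted for loss meaning shorter burst duration than DMSO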
Outline: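 Primary rat cortical neurons on 48-well 16-electrode MEA plates, exposed from day 0 with renewal at DIV 5 and 9; spontaneous activity recorded on days 5, 7, 9, 12. Well-mean burst duration across bursting electrodes, collapsed as trapezoidal AUC; DMSO baseline.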

[4] = CCTE_Shafer_MEA_dev_interburst_interval_mean: CCTE's Neural Network Formation Assay for Mean Interburst Interval, Shafer Lab (AID 2284046);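 note: well-mean interburst interval of bursting electrodes as AUC over four recording days; curve fitted for decrease in interburst interval relative to DMSO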
Outline: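 Primary rat cortical neurons on PEI-coated 48-well MEA plates (laminin added with cells at plating) (16 electrodes/well), exposed from plating day 0 with renewal at DIV 5 and 9. Mean inter-burst interval averaged over bursting electrodes, AUC across days 5, 7, 9, 12; DMSO baseline.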

[5] = CCTE_Shafer_MEA_dev_inter_network_spike_interval_mean: CCTE's Neural Network Formation Assay for Mean Inter-network Spike Interval, Shafer Lab (AID 2284047);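 for AC50: potency for a decrease in mean inter-network spike interval below DMSO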
Outline: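 Mean time between consecutive network-spike peaks, recorded extracellularly (adaptive spike detection) on DIV 5, 7, 9 and 12, summarized as trapezoidal AUC. Rat cortical cultures on MEAs dosed continuously days 0–12, re-dosed at feeds; loss-of-signal fit relative to DMSO.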

[6] = CCTE_Shafer_MEA_dev_network_spike_number: CCTE's Neural Network Formation Assay for Number of Network Spikes, Shafer Lab (AID 2284048);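 for AC50: fit as a loss of signal meaning fewer network spikes than DMSO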
Outline: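 Primary rat cortical neurons on PEI/laminin 48-well MEA plates, dosed from plating day 0 for 12 days, renewed at DIV 5 and 9. Network spike counts recorded DIV 5, 7, 9, 12, collapsed as trapezoidal AUC; DMSO baseline.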

[7] = CCTE_Shafer_MEA_dev_network_spike_peak: CCTE's Neural Network Formation Assay for Mean Number of Electrodes in Network Spike, Shafer Lab (AID 2284049);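 for AC50: fitted for loss of signal meaning fewer electrodes in network spikes than DMSO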
Outline: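 Network-spike peak electrode count from recordings on days 5, 7, 9 and 12 was combined as trapezoidal area under the curve. Rat cortical cultures were treated continuously from plating, with compound renewed at each feed (DIV 5, 9); fits versus DMSO.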

[8] = CCTE_Shafer_MEA_dev_spike_duration_mean: CCTE's Neural Network Formation Assay for Mean Spike Duration, Shafer Lab (AID 2284051);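 note: mean network spike duration pooled as area under curve over DIV 5 to 12 recordings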;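 for AC50: potency for a decrease in mean network spike duration versus DMSO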
Outline: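 Spontaneous activity was recorded on days 5, 7, 9 and 12 from rat cortical cultures grown on microelectrode arrays and dosed continuously from day 0, with media and compound renewed after the DIV 5 and 9 recordings. Network-spike duration was collapsed by area under the curve.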

[9] = CCTE_Shafer_MEA_dev_per_network_spike_spike_number_mean: CCTE's Neural Network Formation Assay for Mean Number of Spikes in a Network Spike, Shafer Lab (AID 2284053);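 for AC50: fitted as decrease in spikes per network spike relative to DMSO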
Outline: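 Mean spike count within each network spike, taken in a 0.05 s window at its peak, was recorded on days 5, 7, 9 and 12 and integrated as trapezoidal area under the curve. Rat cortical cultures on MEA plates received continuous compound from day 0, refreshed at medium changes on DIV 5 and 9.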

[10] = CCTE_Shafer_MEA_dev_per_network_spike_spike_percent: CCTE's Neural Network Formation Assay for Percent of Spikes in a Network Spike, Shafer Lab (AID 2284054)
Outline: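 Rat primary cortical neurons were grown on 48-well MEA plates (16 electrodes/well), exposed from plating day 0 through day 12, with treatment renewed on DIV 5 and 9. Percent of spikes within 0.05 s network-spike peaks was measured, summarised as AUC across days 5, 7, 9, 12.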

[11] = CCTE_Shafer_MEA_dev_active_electrodes_number: CCTE's Neural Network Formation Assay for Number of Active Electrodes, Shafer Lab (AID 2284040; active = hit-call score of the fitted dose curve at least 0.9, where 1 is the maximum;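 for AC50: potency for loss of active electrodes versus DMSO so lower counts are hits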)
Outline: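 Rat cortical primary cultures, 1.5 x 10^5 cells/well, PEI-coated MEA, laminin drop. Continuous exposure DIV 0–12; full media/compound change DIV 5, 9. Readout: electrodes with mean firing ≥5 spikes/min; AUC across days; loss vs DMSO.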

[12] = CCTE_Shafer_MEA_dev_bursting_electrodes_number: CCTE's Neural Network Formation Assay for Number of Bursting Electrodes, Shafer Lab (AID 2284043; active = hit-call score of the fitted dose curve at least 0.9, where 1 is the maximum;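 for AC50: potency is for loss of bursting electrodes relative to DMSO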)
Outline: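 Primary rat cortical neurons plated on 16-electrode MEA wells, exposed from day 0 with compound renewed at DIV 5 and 9. Electrodes bursting ≥1 burst per 2 min counted on days 5, 7, 9 and 12; trapezoidal AUC across days, fitted for loss versus DMSO.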

[13] = CCTE_Shafer_MEA_dev_LDH: CCTE's Lactate Dehydrogenase Assay for Cytotoxicity in the Neural Network Formation Assay, Shafer Lab (AID 2284068; active = hit-call score of the fitted dose curve at least 0.9, where 1 is the maximum;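 note: exposure for twelve days from plating with re-dosing on DIV 5 and 9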)
Outline: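 Primary rat cortical neurons were cultured on PEI-coated MEA plates and exposed from plating through day 12, with compound renewed at medium changes on DIV 5 and 9. LDH activity was read spectrophotometrically; loss of signal versus DMSO indicates reduced viability.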

[14] = CCTE_Shafer_MEA_dev_AB: CCTE's Alamar Blue Assay for Cytotoxicity in the Neural Network Formation Assay, Shafer Lab (AID 2284083; active = hit-call score of the fitted dose curve at least 0.9, where 1 is the maximum;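 note: resazurin reduction fluorescence as viability of cultured neurons; twelve days of exposure from plating with re-dosing on DIV 5 and 9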)
Outline: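 Resazurin fluorescence, relative to DMSO, gauges viability after twelve days of exposure that began at plating of rat cortical neurons (1.5 x 10^5 cells/well, 48-well MEA); treatment renewed with full medium exchange on DIV 5 and 9.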

Measured: AC50

COC(=O)C(F)(F)C(F)(F)C(F)(F)C(F)(F)C(F)(F)F
inactive: [1] | [2] | [3] | [4] | [5] | [6] | [7] | [8] | [9] | [10]

CN(Cc1cnc2nc(N)nc(N)c2n1)c1ccc(C(=O)N[C@@H](CCC(=O)O)C(=O)O)cc1
active: [11] 30.3 nM | [1] 36.5 nM | [12] 20.9 nM | [2] 2980 nM | [3] 72.8 nM | [4] 136 nM | [5] 30.8 nM | [6] 25.8 nM | [7] 27.9 nM | [8] 34.3 nM | [9] 25.8 nM | [10] 25.3 nM | [13] 8.02 nM | [14] 38.9 nM

O=C(C=C(O)C(F)(F)F)C(F)(F)F
inactive: [1] | [12] | [2] | [3] | [4] | [5] | [6] | [7] | [8] | [9] | [10] | [13]

FC(F)=C(F)C(F)(F)C(F)(F)C(F)(F)C(F)F
inactive: [1] | [2] | [3] | [4] | [5] | [6] | [7] | [8] | [9] | [10]

O=C(CC(=O)C(F)(F)C(F)(F)C(F)(F)F)c1cccs1
inactive: [1] | [2] | [3] | [5] | [6]
active: [11] 8830 nM | [12] 8130 nM | [4] 5430 nM | [7] 7420 nM | [8] 7700 nM | [9] 3720 nM | [10] 3480 nM | [13] 8630 nM | [14] 9020 nM

C=CC(F)(F)C(F)(F)C(F)(F)C(F)(F)F
inactive: [11] | [1] | [12] | [2] | [3] | [4] | [5] | [6] | [7] | [8] | [9] | [10] | [14]

CC(C)c1c(C(=O)Nc2ccccc2)c(-c2ccccc2)c(-c2ccc(F)cc2)n1CC[C@@H](O)C[C@@H](O)CC(=O)O
active: [11] 9.81 nM | [1] 8.94 nM | [12] 9.22 nM | [2] 25.5 nM | [3] 10.5 nM | [4] 8.32 nM | [5] 7.22 nM | [6] 5.74 nM | [7] 6.41 nM | [8] 4.74 nM | [9] 8.16 nM | [10] 8.21 nM | [13] 1.48 nM | [14] 25.8 nM

O=CC(F)(F)C(F)(F)C(F)(F)C(F)F
inactive: [11] | [1] | [12] | [2] | [3] | [4] | [5] | [6] | [7] | [8] | [9] | [10]
